# Measured values as given in PubChem BioAssay AID1159580 (chemical genetic matrix, 2015).
# About 2,000 (36%) of roughly 5,500 compounds were called active. Not shown: some 18% with an inconclusive outcome. Some of the results follow. Unmarked numbers belong to inactive results. Rule as the data show it: active = normalized growth mostly below about 0.91 (no sharp cut-off); inconclusive = no clear call, values can overlap the other calls; inactive = mostly above about 0.92.
# Assay: chemical genetic growth profiling, strain panel (AID 1159580);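 also: tested at 20 µM; growth read once vehicle control cultures reached saturation at 30 °C; 1 = growth at the plate median or of vehicle wells; lower values mean less growth of the strain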
# Settings: growth OD
compound,measurement,setting,value
CC(C)N(C(=O)CCl)c1ccccc1,normalized growth,"S. cerevisiae deletion strains, locus YJR043C, strain POL32, active compounds read low",1.03
same,normalized growth,"S. cerevisiae deletion strains, locus YJR075W, strain HOC1, active compounds read low",1.04
same,normalized growth,"S. cerevisiae deletion strains, locus YKL009W, strain mrt4, active compounds read low",1.02
same,normalized growth,"S. cerevisiae deletion strains, locus YKL068W, active compounds read low",1.04
same,normalized growth,"S. cerevisiae deletion strains, locus YKL085W, strain MDH1 (second series), active compounds read low",1.03
same,normalized growth,"S. cerevisiae deletion strains, locus YKL085W, strain MDH1, active compounds read low",1.03
same,normalized growth,"S. cerevisiae deletion strains, locus YKL160W, strain elf1, active compounds read low",0.974
same,normalized growth,"S. cerevisiae deletion strains, locus YKL190W, strain CNB1, active compounds read low",1.03
same,normalized growth,"S. cerevisiae deletion strains, locus YKR001C, strain vps1, active compounds read low",1.07
same,normalized growth,"S. cerevisiae deletion strains, locus YKR026C, strain gcn3, active compounds read low",1.01
same,normalized growth,"S. cerevisiae deletion strains, locus YKR091W, strain srl3, active compounds read low",1.01
same,normalized growth,"S. cerevisiae deletion strains, locus YLL001W, strain dnm1, active compounds read low",0.992
same,normalized growth,"S. cerevisiae deletion strains, locus YLL026W, active compounds read low",1.01
same,normalized growth,"S. cerevisiae deletion strains, locus YLL041C, strain sdh2, active compounds read low",1.02
same,normalized growth,"S. cerevisiae deletion strains, locus YLR027C, strain aat2, active compounds read low",1.01
same,normalized growth,"S. cerevisiae deletion strains, locus YLR039C, strain RIC1, active compounds read low",1.2
same,normalized growth,"S. cerevisiae deletion strains, locus YLR058C, strain SHM2, active compounds read low",1.03
same,normalized growth,"S. cerevisiae deletion strains, locus YLR102C, strain apc9, active compounds read low",1
same,normalized growth,"S. cerevisiae deletion strains, locus YLR221C, strain rsa3, active compounds read low",1
same,normalized growth,"S. cerevisiae deletion strains, locus YLR258W, strain gsy2, active compounds read low",0.978
same,normalized growth,"S. cerevisiae deletion strains, locus YLR262C, strain YPT6 (second series), active compounds read low",1.14
same,normalized growth,"S. cerevisiae deletion strains, locus YLR262C, strain YPT6, active compounds read low",1.21
same,normalized growth,"S. cerevisiae deletion strains, locus YLR268W, strain sec22, active compounds read low",1.02
same,normalized growth,"S. cerevisiae deletion strains, locus YLR320W, strain mms22, active compounds read low",0.97
same,normalized growth,"S. cerevisiae deletion strains, locus YLR330W, strain CHS5, active compounds read low",1.02
same,normalized growth,"S. cerevisiae deletion strains, locus YLR342W, strain FKS1 (second series), active compounds read low",0.989
same,normalized growth,"S. cerevisiae deletion strains, locus YLR342W, strain FKS1, active compounds read low",1.03
same,normalized growth,"S. cerevisiae deletion strains, locus YLR357W, strain rsc2, active compounds read low",1.18 [resistant] (active)
same,normalized growth,"S. cerevisiae deletion strains, locus YLR370C, strain arc18, active compounds read low",1.03
same,normalized growth,"S. cerevisiae deletion strains, locus YLR371W, strain rom2, active compounds read low",1.01
same,normalized growth,"S. cerevisiae deletion strains, locus YLR384C, strain iki3, active compounds read low",1.01
same,normalized growth,"S. cerevisiae deletion strains, locus YLR418C, strain cdc73, active compounds read low",0.798 (active)
same,normalized growth,"S. cerevisiae deletion strains, locus YML016C, strain PPZ1, active compounds read low",0.996
same,normalized growth,"S. cerevisiae deletion strains, locus YML032C, strain rad52, active compounds read low",1.01
same,normalized growth,"S. cerevisiae deletion strains, locus YML120C, strain ndi1, active compounds read low",0.986
same,normalized growth,"S. cerevisiae deletion strains, locus YML124C, strain tub3, active compounds read low",1.02
same,normalized growth,"S. cerevisiae deletion strains, locus YMR058W, strain fet3, active compounds read low",1
same,normalized growth,"S. cerevisiae deletion strains, locus YMR078C, strain ctf18, active compounds read low",1.01
same,normalized growth,"S. cerevisiae deletion strains, locus YMR125W, strain sto1, active compounds read low",1.16 [resistant] (active)
same,normalized growth,"S. cerevisiae deletion strains, locus YMR129W, active compounds read low",1.01
same,normalized growth,"S. cerevisiae deletion strains, locus YMR205C, strain PFK2, active compounds read low",0.919
same,normalized growth,"S. cerevisiae deletion strains, locus YMR223W, strain ubp8, active compounds read low",1.02
same,normalized growth,"S. cerevisiae deletion strains, locus YMR231W, strain pep5, active compounds read low",0.992
same,normalized growth,"S. cerevisiae deletion strains, locus YMR263W, strain SAP30, active compounds read low",1.04
same,normalized growth,"S. cerevisiae deletion strains, locus YMR307W, strain GAS1, active compounds read low",0.99
same,normalized growth,"S. cerevisiae deletion strains, locus YNL067W, strain RPL9B, active compounds read low",1.04
same,normalized growth,"S. cerevisiae deletion strains, locus YNL071W, strain lat1, active compounds read low",0.922
same,normalized growth,"S. cerevisiae deletion strains, locus YNL128W, strain TEP1, active compounds read low",1.03
same,normalized growth,"S. cerevisiae deletion strains, locus YNL153C, strain GIM3, active compounds read low",1.03
same,normalized growth,"S. cerevisiae deletion strains, locus YNL209W, strain ssb2, active compounds read low",1.01
same,normalized growth,"S. cerevisiae deletion strains, locus YNL233W, strain BNI4, active compounds read low",1.03
same,normalized growth,"S. cerevisiae deletion strains, locus YNL248C, strain rpa49, active compounds read low",0.992
same,normalized growth,"S. cerevisiae deletion strains, locus YNL250W, strain rad50, active compounds read low",1.03
same,normalized growth,"S. cerevisiae deletion strains, locus YNL271C, strain bni1, active compounds read low",1.02
same,normalized growth,"S. cerevisiae deletion strains, locus YNL298W, strain CLA4, active compounds read low",1.03
same,normalized growth,"S. cerevisiae deletion strains, locus YNL307C, strain MCK1, active compounds read low",0.981
same,normalized growth,"S. cerevisiae deletion strains, locus YNL322C, strain KRE1 (second series), active compounds read low",1.04
same,normalized growth,"S. cerevisiae deletion strains, locus YNL322C, strain KRE1, active compounds read low",1.04
same,normalized growth,"S. cerevisiae deletion strains, locus YNR049C, strain mso1, active compounds read low",1.02
same,normalized growth,"S. cerevisiae deletion strains, locus YNR052C, strain pop2, active compounds read low",1.02
same,normalized growth,"S. cerevisiae deletion strains, locus YOL006C, strain TOP1, active compounds read low",1
same,normalized growth,"S. cerevisiae deletion strains, locus YOL012C, strain htz1",0.89
same,normalized growth,"S. cerevisiae deletion strains, locus YOL147C, strain pex11, active compounds read low",1
same,normalized growth,"S. cerevisiae deletion strains, locus YOR001W, strain rrp6, active compounds read low",0.983
same,normalized growth,"S. cerevisiae deletion strains, locus YOR061W, strain CKA2, active compounds read low",1.03
same,normalized growth,"S. cerevisiae deletion strains, locus YOR069W, strain VPS5, active compounds read low",1.01
same,normalized growth,"S. cerevisiae deletion strains, locus YOR070C, strain gyp1, active compounds read low",1.01
same,normalized growth,"S. cerevisiae deletion strains, locus YOR080W, strain dia2, active compounds read low",1.03
same,normalized growth,"S. cerevisiae deletion strains, locus YOR083W, strain WHI5, active compounds read low",0.976
same,normalized growth,"S. cerevisiae deletion strains, locus YOR106W, strain vam3, active compounds read low",0.958
same,normalized growth,"S. cerevisiae deletion strains, locus YOR136W, strain idh2, active compounds read low",1
same,normalized growth,"S. cerevisiae deletion strains, locus YOR144C, strain elg1, active compounds read low",1.02
same,normalized growth,"S. cerevisiae deletion strains, locus YOR184W, strain ser1, active compounds read low",1
same,normalized growth,"S. cerevisiae deletion strains, locus YOR265W, strain rbl2, active compounds read low",1.04
same,normalized growth,"S. cerevisiae deletion strains, locus YOR270C, strain vph1, active compounds read low",0.865
same,normalized growth,"S. cerevisiae deletion strains, locus YOR290C, strain snf2, active compounds read low",0.928
same,normalized growth,"S. cerevisiae deletion strains, locus YOR316C, strain cot1, active compounds read low",1.01
same,normalized growth,"S. cerevisiae deletion strains, locus YPL051W, strain arl3, active compounds read low",0.987
same,normalized growth,"S. cerevisiae deletion strains, locus YPL055C, strain LGE1, active compounds read low",1.03
same,normalized growth,"S. cerevisiae deletion strains, locus YPL078C, strain atp4, active compounds read low",0.973
same,normalized growth,"S. cerevisiae deletion strains, locus YPL106C, strain sse1, active compounds read low",1.14
same,normalized growth,"S. cerevisiae deletion strains, locus YPL240C, strain hsp82, active compounds read low",1
same,normalized growth,"S. cerevisiae deletion strains, locus YPL241C, strain CIN2, active compounds read low",1.02
same,normalized growth,"S. cerevisiae deletion strains, locus YPR119W, strain clb2, active compounds read low",1.01
same,normalized growth,"S. cerevisiae deletion strains, locus YPR141C, strain kar3, active compounds read low",1.03
same,normalized growth,"S. cerevisiae deletion strains, locus YPR163C, strain tif3, active compounds read low",1.03
same,normalized growth,"S. cerevisiae deletion strains, locus YPR167C, strain met16, active compounds read low",1.02
same,normalized growth,"S. cerevisiae deletion strains, strain wtn01, active compounds read low",1.02
same,normalized growth,"S. cerevisiae strains, strain wild type, active compounds read low",1.03
